Compound activity (PubChem)
Sampled rows, rich in hits. Any-hit rate of the full collection: about 2.8%.
GLP-1R inv ag: qHTS of GLP-1 Receptor Inverse Agonists (Inhibition Mode); Glucagon-like peptide 1 receptor (Homo sapiens), P43220; HEK293 GLP-1R CRE-luciferase, luminescence, 24 h; GLP-1R form is constitutively active; Potency, µM (top dose mostly 38.3 µM), inactives show top-dose activity change, negative = inhibition, hits mostly inhibitors; actives 1.6% (n = 410,000); AID 624417, 2012; also: % is scaled to controls: 0 for no effect and ±100 for the full control effect; nearly all actives have a fitted effect of over 55% in size
Target sequence (P43220 whole entry, looked up): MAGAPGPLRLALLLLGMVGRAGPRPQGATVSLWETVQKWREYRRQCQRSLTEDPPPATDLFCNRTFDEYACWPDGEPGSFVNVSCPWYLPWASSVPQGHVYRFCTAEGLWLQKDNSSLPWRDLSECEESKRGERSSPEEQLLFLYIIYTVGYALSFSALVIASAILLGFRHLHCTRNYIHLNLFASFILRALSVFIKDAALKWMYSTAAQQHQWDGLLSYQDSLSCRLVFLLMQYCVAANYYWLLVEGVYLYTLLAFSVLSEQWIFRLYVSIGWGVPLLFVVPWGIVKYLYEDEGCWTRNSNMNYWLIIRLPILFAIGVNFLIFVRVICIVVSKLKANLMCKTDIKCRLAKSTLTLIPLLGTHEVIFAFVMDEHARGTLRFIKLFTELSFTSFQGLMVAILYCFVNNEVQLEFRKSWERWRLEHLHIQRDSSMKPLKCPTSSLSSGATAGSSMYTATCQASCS
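qHTS in 1536-well format: reporter HEK293 cells expressing constitutive GLP-1R activity in DMEM + 10% Nu serum, 24 hr with compounds at 37 deg C, luminescence read after 12 min with detection reagent.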
Mito fusion act: qHTS Assay for Small Molecule Inhibitors of Mitochondrial Division or Activators of Mitochondrial Fusion; actives 0.23% (n = 320,000); Potency, µM (highest dose often 46.1 µM), for inactives: at the highest dose growth rescue (activation), usual class: activators; S. cerevisiae fusion-defective mutant growth rescue, CellTiterGlo 48 h; also: % of control where 0% means no effect; nearly all actives have a fitted effect of over 45% in size
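Growth-rescue viability read-out: after 48 h at the non-permissive 37C in glycerol/ethanol YPEG, yeast mitochondrial fusion mutants are measured by CellTiterGlo luminescence; compounds (23 nl pinned per well) restoring growth score as division inhibitors or fusion activators.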
HEK293 tox: qHTS of GLP-1 Receptor Inverse Agonists: Cytotox Screen; HEK293 cAMP-luciferase reporter cells, luminescence, 24 h; Potency, µM (highest dose often 38.3 µM), inactives show at the highest dose activity change, negative = inhibition, most hits filed as inhibitors; actives 0.13% (n = 410,000); AID 624418, 2012;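 also: loss of luciferase light is scored as toxicity; % is scaled to controls: 0 for no effect and ±100 for the full control effect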
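Seeding density was 200 cells/uL; after overnight-length (12 h) culture, 23 nL compounds went on for 24 h at 37 °C. Readout used a luciferase detection reagent, luminescence taken after 12 min at room temperature.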
GLP-1R agonist: qHTS of GLP-1 Receptor Agonists. AID 624172, 2012. Potency, µM (top dose mostly 45.6 µM), for inactives: at the highest dose activation, usual class: activators. Glucagon-like peptide 1 receptor (Homo sapiens), P43220. HEK293 GLP-1R CRE-luciferase, luminescence, 4-6 h; cells express a hypersensitive GLP-1R form. actives 0.007% (n = 380,000); also: % of control where 0% means no effect
BRCA1 expr act: qHTS Assay to Identify Small Molecule Activators of BRCA1 Expression; actives 1.1% (n = 380,000); Potency, µM (series often up to 46.1 µM), for inactives: top-dose activation, hits mostly activators; MCF7-BRCA1-FFLuc reporter, luminescence, 48 h; response scale: scaled: vehicle 0%, 10 µM genistein 100%; AID 624202, 2012; also: nearly all actives have a fitted effect of over 80% in size
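MCF7 cells carrying a BRCA1-firefly luciferase reporter (2000 cells/well, phenol-red free MEM) were attached for 2 h at 37 °C, then given compounds for 48 h. Luminescence was read 15 min after luciferase reagent; activity normalized to genistein (10 microM) and DMSO.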
An asterisk follows results filed as active; ? = inconclusive; . = no result given. Calls follow the shape of the dose curve; as a rule, active = well fitted curve in the direction sought with a large enough effect; inconclusive = small, poorly fitted or top-dose-only effect, or another doubt; inactive = no such curve, though single readings can be large; an effect the other way counts as inactive or inconclusive. Potency is read from the fitted curve at half-maximal effect.

SMILES	GLP-1R inv ag	Mito fusion act	HEK293 tox	GLP-1R agonist	BRCA1 expr act
CCOC(=O)c1cnc(-n2nc(C)cc2C)nc1Nc1ccc(N(C)C)cc1	1.58µM*	5.6%	1.12µM*	5.5%	-13.3%
CN1C(=O)CN(CCN2CC(=O)N(C)C(=O)C2)CC1=O	9.4%	.	-6.5%	-3.0%	7.7%
CCn1c(CCCOc2ccc(Cl)cc2Cl)nnc1SCC(=O)Nc1cc(F)ccc1C	11.2µM*	3.9%	-27.4%	11.4%	-13.3%
Cc1ccc(C(=O)CC2(O)C(=O)N(CCc3ccccc3)c3ccc(Br)cc32)o1 (configuration not stated)	7.94µM*	14.8%	-29.8%	1.9%	-28.2%
Cc1ccccc1-n1sc2cc(F)ccc2c1=O	?	3.4%	4.47µM*	4.2%	-16.4%
N#C/C(=N\Nc1ccc(Br)cc1)C(=N)N1CCOCC1	1.6%	0.4%	?	6.3%	10µM*
CC(C)CCNC(=O)CN(C(=O)CCC(=O)Nc1nccs1)c1ccc2c(c1)OCCO2	?	-6.9%	-0.4%	4.4%	-26.4%
O=C(Nc1cc([N+](=O)[O-])ccc1Cl)C(Sc1ccccc1)c1ccccc1 (configuration not stated)	?	27.1%	22.3%	0.4%	-12.3%
CCN(CC)CCN(C(=O)c1cc2ccccc2cc1OC)c1nc2ccc(OC)cc2s1	5.62µM*	-13.7%	-22.6%	-7.1%	-35.2%
Cc1ccc(S(=O)(=O)Nc2cc(C(=O)NCCN(C)C)ccc2N2CCCC2)cc1	?	-6.1%	-22.9%	11.0%	2.8%
O=C(CSc1nnc(-c2cccc(Cl)c2)o1)Nc1ccc2c(c1)OCCO2	6.3%	1.5%	-16.8%	-8.6%	7.94µM*
CN1CCC[C@H]1CCNc1ccc2c(=O)c3ccccc3n(C)c2c1	?	.	118.4%	1.3%	?
Cc1cccc(NC(=O)c2cc(S(=O)(=O)c3ccccc3)ccc2Cl)c1	8.91µM*	2.2%	-10.1%	-19.6%	-56.2%
COc1ccc(OCCSc2nnc(CCNC(=O)c3ccc(OC)cc3)n2C)cc1	6.9%	-2.6%	0.7%	3.8%	6.8%
COc1ccc(N2C(=O)c3ccccc3NC2(C)C)cc1	-6.9%	-5.6%	2.3%	7.1%	10µM*
O=C(NCCO)OC1CC2CC1[C@H]1CCCCN1C2=O (some centres not stated)	3.1%	.	-4.3%	-4.0%	14.7%
O=C(Nc1nc(-c2ccccc2)cs1)C1c2ccccc2Oc2ccccc21	-13.9%	2.7%	2.4%	-15.5%	-17.4%
CC1CCC/C(=N\NC(=O)Nc2ccccc2)C1 (configuration not stated)	0.7%	2.4%	2.8%	3.9%	58.9%
O=C(NNC(=S)NC(=O)c1ccccc1Cl)c1cccc([N+](=O)[O-])c1	0.6%	8.3%	-6.8%	1.9%	-29.4%
O=C(Nc1ccc2snnc2c1)Nc1cccc2ccccc12	10µM*	2.1%	?	-17.4%	-68.3%
CCOC(=O)C(C)(C)C(=O)C(C)(C)C(O)c1ccccn1 (configuration not stated)	-7.5%	-3.2%	-3.1%	-17.2%	1.1%
O=C(Nc1cc(Cl)cc(Cl)c1)C(NCC1CCCO1)c1ccccc1 (configuration not stated)	5.01µM*	28.1%	-20.8%	-4.2%	-16.2%
COc1ccc(S(=O)(=O)Cc2ccc(C(=O)N3CCN(c4cccc(C)c4C)CC3)o2)cc1	?	?	-24.4%	-5.8%	-50.2%
COc1ccc(OC)c(NC(=O)CSc2nc(=O)n(CCN(C)C)c3c2CCC3)c1	3.7%	.	0.3%	.	.
CCOC(=O)c1sc(=NC(=O)c2ccco2)n(C)c1C	2.1%	-2.8%	9.0%	2.9%	-44.8%
Nc1ccc2nc(-c3ccccc3)sc2c1	8.91µM*	-0.7%	125.8%	-39.1%	-64.5%
CCCCC(CC)C1OCC(C[N+]2(C)CCOCC2)O1 (configuration not stated)	-3.4%	-3.0%	-0.4%	-1.6%	0.3%
